# Measured values: PubChem BioAssay
# Active and inactive are the calls of the source. Unless noted, no stated cut-off is given here; in the data, active means inhibition above about 80%; inactive means the rest.
# What was measured:
# [1] = viability loss with induced miR-34 in A549 – imaging, A549 dox-inducible miR-34, nuclei and caspase counts, primary screen (AID 1347080;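 active means compounds whose cell count with miR-34 switched on is under 0.7 times the count with it off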); settings: A549 miR-34 inducible, Hoechst nuclei count, 48 h
# [2] = MELAS cybrid and Rieske KO viability enhancers – cell-based, MELAS cybrids, Rieske KO mouse fibroblasts, CellTiter-Glo, primary screen (AID 1508586;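 active means mean z-score across replicates of 1.96 or higher in either the MELAS or the Rieske mutant cell line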;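 further: z relative to plate mean and SD of compound and empty wells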); settings: low glucose
# [3] = growth inhibition, single agent or in combination, cell-based, chromothripsis tumors, cisplatin or BGB combos (AID 1671449); settings: LFS_MB_P medulloblastoma cells;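 further: cells exposed for 96 hours; 0% = vehicle DMSO and 100% = killing by high DMSO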
# [4] = growth inhibition, single agent and combos, cell-based, chromothripsis tumors, cisplatin or BGB combos (AID 1671450); settings: HDN33 neuroblastoma cells, stronger effect = higher value;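 further: cells exposed to compound for four days; 0% = vehicle DMSO and 100% = cell killing by high DMSO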
# [5] = growth inhibition, single agents and combos, ICB984, cell-based, cisplatin or BGB combos, synergistic combos for chromothripsis tumors (AID 1671451; call rule not given here;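 further: cells exposed for 96 hours before readout; 0% = vehicle DMSO and 100% = killing by high DMSO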); settings: ICB984 medulloblastoma cells, drug combinations, stronger effect = higher value
# [6] = growth inhibition, single agents and combos, LFS_MB_1R, cell-based, cisplatin or BGB combos, synergistic combos for chromothripsis tumors (AID 1671452); settings: LFS_MB_1R medulloblastoma cells, stronger effect = higher value;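 further: cells exposed for 96 hours before readout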
# [7] = growth inhibition, single agents and combos, HTB85, cell-based, BGB or cisplatin IC20 combos, synergistic combos for chromothripsis tumors (AID 1671453); settings: HTB85 osteosarcoma cells, drug combinations, stronger effect = higher value;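 further: cells exposed for 96 hours before readout; 0% = vehicle DMSO and 100% = high DMSO killing control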
# [8] = growth inhibition, single agents and combos, CRL2098, cell-based, BGB or cisplatin IC20 combos, synergistic combos for chromothripsis tumors (AID 1671454); settings: CRL2098 osteosarcoma cells, drug combinations, stronger effect = higher value;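 further: cells exposed for 96 h before readout; 0% = vehicle DMSO and 100% = killing by high DMSO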
# [9] = growth inhibition, single agents and combos, HD-MB03, cell-based, BGB or cisplatin IC20 combos, synergistic combos for chromothripsis tumors (AID 1671455; in the data active means inhibition above about 83%;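 further: 0% = vehicle DMSO and 100% = high DMSO as cytotoxic control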); settings: HD-MB03 medulloblastoma cells, stronger effect = higher value
# [10] = growth inhibition, single agents and combos, UWB1.289, cell-based, BGB or cisplatin combos, synergistic combos for chromothripsis tumors (AID 1671456); settings: UWB1.289 ovarian carcinoma cells, stronger effect = higher value;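 further: cells exposed to compound for four days; 0% = vehicle DMSO and 100% = killing by high DMSO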
# [11] = growth inhibition, single agents and combos, LFS_MB_2R, cell-based, cisplatin combos, synergistic combos for chromothripsis tumors (AID 1671457); settings: LFS_MB_2R medulloblastoma cells, stronger effect = higher value;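 further: cells exposed to compound for four days before readout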
# [12] = growth inhibition, MDA-MB-436, cell-based, BGB or cisplatin combos, synergistic combos for chromothripsis tumors (AID 1671458; call rule not given here;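 further: cells exposed for 96 hours; 0% = vehicle DMSO and 100% = killing by high DMSO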); settings: MDA-MB-436 breast carcinoma growth inhibition, drug combinations, stronger effect = higher value
# [13] = UWB1.289_BRCA1 ovarian cancer growth, cell-based, BGB or cisplatin combinations (AID 1671459); settings: UWB1.289 BRCA1 ovarian carcinoma, drug combinations, stronger effect = higher value
# [14] = drug combination toxicity in non-malignant astrocytes – cell-based, BGB or cisplatin IC20 combos, cytotoxicity control for chromothriptic childhood tumor combination screen (AID 1671460); settings: Human astrocytes, viability inhibition, drug combinations, at 0.5 µM, stronger effect = higher value;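 further: cells exposed to compounds for 96 hours before viability readout; 0% = vehicle and 100% = killing control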
# [15] = BT084 cell growth, single and combined drugs, ICGC_MB145, cisplatin and BGB IC40 combos (AID 1671461); settings: BT084 medulloblastoma cells, drug combinations, stronger effect = higher value;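 further: cells exposed to drugs for 96 hours; 0% = vehicle DMSO and 100% = high DMSO full killing control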
# [16] = RCMB18 cell growth, single agent and combined, cisplatin and BGB IC40 combos (AID 1671462); settings: RCMB18 medulloblastoma cells, stronger effect = higher value;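 further: cells exposed to compound for four days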
# [17] = CRL1545 cell growth, single agent and combined, cisplatin and BGB IC20 combos (AID 1671464); settings: CRL1545 osteosarcoma cells, stronger effect = higher value;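 further: cells exposed to compound for 96 hours before readout; 0% = vehicle DMSO and 100% = high DMSO killing control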
# [18] = measured here: combination with BGB IC40, at 0.05 µM
# [19] = measured here: with BGB IC20 combination, at 0.5 µM
# [20] = measured here: with cisplatin IC20 combination, at 0.5 µM
# [21] = measured here: combination with cisplatin, at 0.5 µM
# [22] = measured here: combination with cisplatin, at 5 µM
compound,measurement,setting,value
Cc1cc(C)c(Nc2ccnc(Nc3ccc(C#N)cc3)n2)c(C)c1,fold change,"[1]; stronger effect = lower value, cell number ratio, induced over uninduced",0.923 (inactive)
same,fold change,[1]; measured here: relative caspase fold change +Dox/-Dox,0.624
same,cell count,"[1]; measured here: total cells with miR-34 induction, stronger effect = lower value",2390
same,cell count,[1]; measured here: total cells without miR-34 induction,2590
same,z-score,"[2]; MELAS cybrid survival, CellTiter-Glo 48 h, stronger effect = higher value",0.0317 (inactive)
same,z-score,"[2]; Rieske KO mouse fibroblast survival, CellTiter-Glo 72 h",0.105
same,inhibition,"[3]; at 0.5 µM, stronger effect = higher value",-1.98% (inactive)
same,inhibition,"[3]; measured here: combination with BGB IC20, at 0.005 µM",-30.5%
same,inhibition,"[3]; measured here: combination with BGB IC40, at 0.005 µM",-59.6%
same,inhibition,[3]; [18],-34.5%
same,inhibition,"[3]; measured here: combination with cisplatin, at 0.5 µM, stronger effect = higher value",-3.17%
same,inhibition,"[3]; measured here: combination with cisplatin, at 5 µM, stronger effect = higher value",-40.8%
same,inhibition,"[4]; BGB combo, at 5 µM",15.1%
same,inhibition,[4]; at 0.5 µM,0.3% (inactive)
same,inhibition,"[4]; cisplatin combo, at 5 µM",3.99%
same,inhibition,[4]; [19],-2.53%
same,inhibition,[4]; [20],7.83%
same,inhibition,"[4]; single agent, at 5 µM",42.2%
same,inhibition,"[5]; BGB IC20 combo, at 0.005 µM",-14.3%
same,inhibition,"[5]; BGB IC40 combo, at 0.005 µM",-27.4%
same,inhibition,"[5]; BGB IC40 combo, at 0.05 µM",-8.56%
same,inhibition,[5]; at 0.5 µM,-22.9% (inactive)
same,inhibition,"[5]; cisplatin combo, at 0.05 µM",-14.1%
same,inhibition,"[5]; cisplatin combo, at 0.5 µM",-41.4%
same,inhibition,"[5]; cisplatin combo, at 5 µM",-46.6%
same,inhibition,"[5]; measured here: 5 uM single agent, at 5 µM",-22%
same,inhibition,[6]; at 0.5 µM,-25.5% (inactive)
same,inhibition,[6]; [18],-43.1%
same,inhibition,[6]; [21],-56.3%
same,inhibition,[6]; [22],-12.2%
same,inhibition,[7]; at 0.5 µM,-1.97% (inactive)
same,inhibition,"[7]; measured here: with BGB IC20, at 0.5 µM",4.79%
same,inhibition,"[7]; measured here: with BGB IC20, at 5 µM",40.8%
same,inhibition,"[7]; measured here: with cisplatin IC20, at 0.5 µM",-20.5%
same,inhibition,"[7]; measured here: with cisplatin IC20, at 5 µM",9.74%
same,inhibition,"[7]; single agent, at 5 µM",50.9%
same,inhibition,[8]; at 0.5 µM,-8.33% (inactive)
same,inhibition,"[8]; measured here: combination with BGB at IC20, at 0.5 µM",-39%
same,inhibition,"[8]; measured here: combination with cisplatin at IC20, at 0.5 µM",10.4%
same,inhibition,[9]; at 0.5 µM,-17.9% (inactive)
same,inhibition,"[9]; measured here: combo with BGB at IC20, at 0.5 µM",-21.5%
same,inhibition,"[9]; measured here: combo with cisplatin at IC20, at 0.5 µM",-28.7%
same,inhibition,[10]; at 0.5 µM,-2.26% (inactive)
same,inhibition,"[10]; measured here: inhibition with BGB combination, at 0.05 µM",-10.8%
same,inhibition,"[10]; measured here: inhibition with cisplatin combination, at 0.05 µM",-7.91%
same,inhibition,[11]; at 0.5 µM,-18.5% (inactive)
same,inhibition,[11]; [21],-29.8%
same,inhibition,[11]; [22],-25.8%
same,inhibition,[12]; at 0.5 µM,-14.9% (inactive)
same,inhibition,"[12]; measured here: BGB combination, at 0.5 µM",-9.41%
same,inhibition,"[12]; measured here: BGB combination, at 5 µM",25.9%
same,inhibition,"[12]; measured here: cisplatin combination, at 0.5 µM",-36.7%
same,inhibition,"[12]; measured here: cisplatin combination, at 5 µM",45.4%
same,inhibition,"[13]; BGB combination, concentration series, at 5 µM",69.3%
same,inhibition,[13]; at 0.5 µM,-2.68% (inactive)
same,inhibition,"[13]; cisplatin combination, concentration series, at 5 µM",45%
same,inhibition,[14],11.9% (inactive)
same,inhibition,[14]; measured here: combo with BGB IC20,11.7%
same,inhibition,[14]; measured here: combo with cisplatin IC20,9.36%
same,inhibition,[15]; at 0.5 µM,8.57% (inactive)
same,inhibition,"[15]; cisplatin combination, at 0.5 µM",-23.4%
same,inhibition,"[15]; cisplatin combination, at 5 µM",-181%
same,inhibition,"[15]; measured here: BGB IC40 combination 0.05 uM, at 0.05 µM",-32.7%
same,inhibition,"[15]; single agent, at 5 µM",2.56%
same,inhibition,[16]; at 0.5 µM,-10.9% (inactive)
same,inhibition,"[16]; cisplatin combo, at 5 µM",-30.4%
same,inhibition,"[16]; measured here: BGB IC40 combination, at 0.05 µM",-21.8%
same,inhibition,[16]; [21],-16.3%
same,inhibition,"[16]; single agent, at 5 µM",17.4%
same,inhibition,[17]; at 0.5 µM,11.1% (inactive)
same,inhibition,[17]; [19],-10.9%
same,inhibition,[17]; [20],20.9%
same,inhibition,"[17]; single agent, at 0.05 µM",-17.9%
same,inhibition,"[17]; single agent, at 5 µM",56.2%
